# FBPA coupling cs – counter-screen for Giardia aldolase inhibitors: coupling enzyme system; coupling enzyme system counterscreen, AmpLite Red fluorescence; activity change, negative = inhibition, % at 58.2 µM, hits read low; 290,000 compounds, 0.67% hits; in the data active = activity change below about -30%
#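 Activity here indicates interference with the coupling reaction, not aldolase inhibition. Compounds at 57.5 uM final met coupling enzymes for 10 min at RT; substrate and AmpLite Red detection followed, with a 525/598 nm fluorescence read after 20 min.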
# Tau ThT inhib – blocks human tau fibril formation measured by thioflavin T | recombinant tau K18 P301L, heparin-induced fibrillization, ThT fluorescence | Potency, µM (highest dose often 57.4 µM), without a hit: at the top dose activity, negative = inhibition, hits mostly inhibitors | 270,000 compounds, 2.1% hits | AID 1460; also: potency is read from the fitted curve at half-maximal effect; nearly all actives have a fitted effect of over 55% in size
# Target sequence (P10636 561-689 P618L limits assumed): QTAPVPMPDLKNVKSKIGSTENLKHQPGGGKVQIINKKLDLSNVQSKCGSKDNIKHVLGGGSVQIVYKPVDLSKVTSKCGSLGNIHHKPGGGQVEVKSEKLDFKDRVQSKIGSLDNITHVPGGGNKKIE
#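 Heparin-induced (20 uM) aggregation of recombinant human K18 P301L tau, 15 uM unlabeled with 0.24 uM labeled, pH 7 acetate buffer, 6 hr at 37 C with compound. Fibrils quantified by 30 uM ThT fluorescence after 1 hr ambient incubation.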
# Tau fibril FP – tau fibrillization inhibition (FP). K18 P301L tau heparin fibrillization, Alexa594 FP, 6 h. AID 1468. Potency, µM (top dose mostly 57.7 µM), for inactives: at the top dose activity, negative = inhibition, most hits filed as inhibitors. 280,000 compounds, 0.39% hits. P10636; also: potency is read from the fitted curve at half-maximal effect; nearly all actives have a fitted effect of over 55% in size
#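 Human K18 P301L fragment (15 uM unlabeled plus 0.24 uM Alexa 594-labeled) in 100 mM sodium acetate pH 7 with compound, aggregation induced by 20 uM heparin for 6 hr at 37 C. ThT (30 uM) added for 1 hr, then Alexa 594 FP read.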
# Tau fluor counter – counter-screen for tau fibril formation inhibitors; tau K18 P301L Alexa594 fluorescence, heparin fibrillization; 280,000 compounds, 0.93% hits; AID 1463; Potency, µM (series often up to 57.7 µM), for the others: at the highest dose activity change, negative = decrease; also: potency is read from the fitted curve at half-maximal effect; nearly all actives have a fitted effect of over 55% in size
#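 Human tau K18 P301L (15 uM unlabeled, 0.24 uM Alexa 594-labeled) in 100 mM sodium acetate pH 7 with 20 uM heparin, 6 hr at 37 C. ThT 30 uM added, 1 hr ambient; Alexa 594 FP and total fluorescence read at 555/632 nm.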
# USP1-UAF1 inh – blocks the human USP1/UAF1 deubiquitinase complex. Potency, µM (top dose mostly 57.1 µM), for the others: at the highest dose activity change, negative = inhibition, most hits filed as inhibitors. recombinant USP1/UAF1, Ub-Rhodamine cleavage fluorescence. O94782. 390,000 compounds, 0.23% hits. AID 743255; also: potency is read from the fitted curve at half-maximal effect; nearly all actives have a fitted effect of over 60% in size
#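 USP1/UAF1 complex (1 nM) preincubated 15 min at room temperature with compound, then Ub-Rho substrate (150 nM final) added. Kinetic fluorescence at 480/540 nm over 6 reads at 60 s intervals; 50 mM HEPES pH 7.8, 0.5 mM EDTA, 0.1 mg/ml BSA, 1 mM TCEP, 0.01% Tween-20.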
# * = called active by the depositor; ? = inconclusive; nt = not tested or not shown; ! = repeats disagree; [ ] = remark or other dose. A selection: hits, their analogues and other compounds. The true share with any hit is near 2.3%. Unless noted, calls follow the shape of the dose curve; as a rule, active = well fitted curve in the direction sought with a large enough effect; inconclusive = small, poorly fitted or top-dose-only effect, or another doubt; inactive = no such curve, though single readings can be large; an effect the other way counts as inactive or inconclusive. % is scaled to controls: 0 for no effect and ±100 for the full control effect.
SMILES,FBPA coupling cs,Tau ThT inhib,Tau fibril FP,Tau fluor counter,USP1-UAF1 inh
CCOc1cc(C(c2c(C)[nH][nH]c2=O)c2c(C)[nH][nH]c2=O)cc([N+](=O)[O-])c1O,-7.9,nt,nt,nt,-17.0%
Cc1ccc(CN2COc3c(Cl)cc4c(-c5ccccc5)cc(=O)oc4c3C2)cc1,nt,-0.9%,-9.6%,-11.8%,-4.1%
N#Cc1c(-c2ccncc2)c2c([nH]c1=S)CCCC2,-35.7*,?,-3.8%,-16.8%,2.2%
O=C1S/C(=C\C=C\c2ccco2)C(=O)N1c1ccc(O)cc1,-23.2,14.1µM*,?,15.8µM*[quencher],-11.0%
O=C1/C(=C/c2ccncc2)SC(=S)N1Cc1ccccc1,-3.4,?,-0.8%,-24.1%,-15.0%
COC(=O)c1c(N)n(-c2ccc(N3CCOCC3)cc2)c2nc3ccccc3nc12,-12.8,10µM*,?,?,nt
CN1CCN(S(=O)(=O)c2ccc(NC(=O)Nc3cccc(Cl)c3)cc2)CC1,-0.5,?,17.8µM*,?,-6.0%
CCc1cc2c3c(c1)C(C)CC(C)(C)N3C(=O)/C2=C1\SC(=O)NC1=O (configuration not stated),1.1,14.1µM*,2.7%,?,-10.1%
CCOC(=O)c1sc2nc3c(SCCC(=O)O)cc(C(=O)c4cc(OC)ccc4O)cn3c(=O)c2c1C,-8.1,25.1µM*,-4.3%,-23.7%,12.0%
COc1ccccc1NC(=O)CCCCC(=O)Nc1ccccc1OC,-0.4,nt,nt,nt,-10.5%
Cc1cc(=O)oc2cc(Oc3ccc([N+](=O)[O-])cc3[N+](=O)[O-])ccc12,5.9,?,-0.1%,12.6µM*[quencher],-21.6%
CN(C)c1ccc(N=Nc2ccccc2C(=O)OCC(=O)NC2CCCC2)cc1,2.1,6.31µM*,-3.5%,?,-24.0%
NC(=O)C1O[C@@H](O)[C@H](O)[C@@H](O)[C@H]1O (some centres not stated),0.3,nt,nt,nt,nt
CNc1ccccc(C(=O)/C=C/c2ccccc2OC)c1=O,-30.5*,15.8µM*,?,?,?
ONCc1ccccc1,-7.4,nt,nt,nt,nt
COc1ccccc1CNc1ncnc2ccc(-c3ccc(N(C)C)cc3)cc12,-20.4,11.2µM*,?,10µM*[quencher],nt
COc1ccc(/C=N/Nc2cc(N(C)C)nc(N(C)C)n2)cc1,-42.3*,?,8.7%,?,?
O=C(NC1CCCC1)c1cnn(-c2ccc(F)cc2F)c1C1CCNCC1,nt,-2.4%,1.3%,0.8%,-13.0%
COc1ccc(-c2nc(-c3ccccc3)oc2Nc2c(C)cccc2C)cc1,2.5,-1.6%,3.1%,-2.9%,nt
O=C(Nc1ccc(Cl)cc1)c1cc2c(-c3ccccc3)nn(-c3ccccc3)c2s1,nt,10.6%,25.1µM*,-26.8%,-22.1%
CCOC(=O)c1cnc2c(C)cccc2c1Nc1ccc(N2CCOCC2)cc1,-0.6,22.4µM*,?,?,nt
COc1cc(/C=C2/SC(=NCc3ccccc3)N(Cc3ccccc3)C2=O)ccc1O,1.2,?,-3.2%,10µM*[quencher],-19.9%
O=C(Nc1ccc(-c2csc(Nc3ccc(Cl)cc3)n2)cc1)c1cccc(C(F)(F)F)c1,-2.7,?,3.6%,3.98µM*[quencher],-14.3%
COc1ccc2c(c1)c1c(c(=O)n(-c3ccccc3C)c(=O)n1Cc1c(F)cccc1Cl)n2C,nt,3.6%,1.6%,4.2%,-17.3%
O=[N+]([O-])c1cc(Cl)cc(/C=N/Nc2nc3ccccc3s2)c1O,0.3,11.2µM*,-2.7%,25.1µM*[quencher],-5.3%
SMILES,FBPA coupling cs,Tau ThT inhib,Tau fibril FP,Tau fluor counter,USP1-UAF1 inh
O=C1N=c2ccccc2=C1c1sc(=S)n(NC(=O)c2ccccc2)c1O,0.7,nt,?,?,-19.4%
COC/C=C/C1=CC2=CC(=O)C(C)(OC(=O)c3cnc4ccccc4n3)C(=O)C2=CN1CCN1CCOCC1 (configuration not stated),-14.4,15.8µM*,?,?,?
COc1ccc(Cl)cc1C(=O)Nc1sc2c(c1C(=O)OC(C)C)CCCC2,nt,?,-9.3%,-24.4%,-7.7%
Oc1c(Cl)cccc1C=Nc1cc(C(F)(F)F)ccc1N1CCCC1,2.1,?,1.6%,?,-19.0%
CCOC(=O)c1nc(Nc2ccc(N3CCC(C)CC3)cc2)c2ccccc2n1,-0.8,?,13.4%,11.2µM*[quencher],?
CCn1c(O)c(C#N)c(C)cc1=O,-25.8,-15.2%,0.2%,-12.7%,?
COc1ccc(NC(=O)c2cc(S(=O)(=O)Nc3ccc(OC)cc3)cs2)cc1,4.0,-15.7%,?,12.6µM*[quencher],-24.3%
CCCCC/C=C\C/C=C\C/C=C\C=C\C(O)CCCC(=O)O (configuration not stated),2.5,-2.6%,-3.3%,-4.3%,nt
CC(C)(C)C1CCC2(CC1)C(C#N)=C(SCC(=O)Nc1ccccc1)NC(=O)C2C#N (configuration not stated),0.6,5.9%,22.4µM*,?,-24.7%
COc1ccc(NC(=O)Cc2ccc(Cl)c(Cl)c2)cn1,-0.3,-5.0%,-6.7%,-22.5%,8.8%
O=c1cc(-c2ccccc2Cl)oc2c(NS(=O)(=O)c3cc(Cl)cc(Cl)c3O)ccc(O)c12,7.4,22.4µM*,31.6µM*,?,25.1µM*
O=C(c1ccccc1)c1ccc(O)cc1O,-0.8,8.6%,6.6%,-7.8%,28.2µM*
Cc1ccc2c3c(cccc13)-c1ccccc1C2=O,-4.7,?,-2.3%,-26.9%,-27.0%
O=C(O)c1cccc(Cn2c(Cl)c(/C=N/NC(=O)c3ccccc3Cl)sc2=O)c1,10.7,?,2.6%,-14.0%,-20.2%
CCc1ccc(/C=C2\CN(CC)Cc3c2nc2ccccc2c3C(=O)O)cc1,-33.5*,25.1µM*,?,-29.2%,-12.3%
Cc1ccc(-n2c(C)cc(C(=O)CSc3nncs3)c2C)cc1,-32.7*,?,3.3%,-13.0%,-1.7%
O=C(O)c1cccc(CN2C(=O)S/C(=C/c3ccccc3[N+](=O)[O-])C2=O)c1,14.5,?,?,-15.8%,?
O=C(NCCn1cc(SCc2ccc(C(F)(F)F)cc2)c2ccccc21)c1cccs1,nt,?,-13.7%,5.62µM*[quencher],-24.1%
COc1cc(/C=C(\C#N)c2nc3ccccc3o2)ccc1O,11.4,7.94µM*,?,?,?
CN(C(=O)CCc1nc(-c2ccccc2F)no1)c1ccc(Cl)cc1,nt,-10.5%,1.2%,-9.0%,-1.4%
Cc1ccc(SCc2[nH]nc3c2C(c2ccc(C)o2)C(C#N)=C(N)O3)cc1 (configuration not stated),-10.0,14.1µM*,?,?,-20.8%
